# Data taken from PubChem BioAssay AID1159580 (chemical genetic matrix, 2015).
# Screen size: about 5,500 compounds; about 2,000 (36%) were called active. Not shown: some 18% with an inconclusive outcome. The list shows a part of the results. A number with no mark means an inactive call. Rule as the data show it: active = normalized growth mostly below about 0.91 (no sharp cut-off); inconclusive = no clear call, values can overlap the other calls; inactive = mostly above about 0.92.
# Assay: chemical genetic growth profiling, strain panel (AID 1159580);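 also: tested at 20 µM; growth read once vehicle control cultures reached saturation at 30 °C; 1 = growth at the plate median or of vehicle wells; lower values mean less growth of the strain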
# Conditions: S. cerevisiae deletion strains, growth OD
# [1] = locus YAL021C, strain ccr4, active compounds read low
# [2] = locus YAL026C, strain drs2, active compounds read low
# [3] = locus YAL030W, strain snc1, active compounds read low
# [4] = locus YBL061C, strain skt5, active compounds read low
# [5] = locus YBR009C, strain hhf1, active compounds read low
# [6] = locus YBR023C, strain chs3, active compounds read low
# [7] = locus YBR171W, strain sec66, active compounds read low
# [8] = locus YBR231C, strain swc5, active compounds read low
# [9] = locus YBR279W, strain paf1, active compounds read low
# [10] = locus YCL011C, strain gbp2, active compounds read low
# [11] = locus YCL016C, strain dcc1, active compounds read low
# [12] = locus YCL061C, strain MRC1, active compounds read low
# [13] = locus YCL069W, strain vba3, active compounds read low
# [14] = locus YCR088W, strain abp1, active compounds read low
# [15] = locus YDL005C, strain med2, active compounds read low
# [16] = locus YDL040C, strain nat1, active compounds read low
# [17] = locus YDR001C, strain nth1, active compounds read low
# [18] = locus YDR069C, strain doa4, active compounds read low
# [19] = locus YDR137W, strain rgp1, active compounds read low
# [20] = locus YDR159W, strain sac3, active compounds read low
# [21] = locus YDR297W, strain sur2, active compounds read low
# [22] = locus YDR334W, strain swr1, active compounds read low
# [23] = locus YDR335W, strain msn5, active compounds read low
# [24] = locus YDR392W, strain spt3, active compounds read low
# [25] = locus YEL003W, strain gim4, active compounds read low
# [26] = locus YEL037C, strain rad23, active compounds read low
# [27] = locus YEL061C, strain CIN8 (second series), active compounds read low
# [28] = locus YER015W, strain faa2, active compounds read low
# [29] = locus YER016W, strain bim1, active compounds read low
# [30] = locus YER111C, strain swi4, active compounds read low
# [31] = locus YER155C, strain BEM2 (second series), active compounds read low
# [32] = locus YFR010W, strain ubp6, active compounds read low
# [33] = locus YGL167C, strain pmr1, active compounds read low
# [34] = locus YGL173C, strain kem1, active compounds read low
# [35] = locus YGL227W, strain vid30, active compounds read low
# [36] = locus YGL240W, strain doc1, active compounds read low
# [37] = locus YGL253W, strain hxk2, active compounds read low
# [38] = locus YHR013C, strain ard1, active compounds read low
# [39] = locus YHR027C, strain rpn1, active compounds read low
# [40] = locus YHR030C, strain SLT2, active compounds read low
# [41] = locus YHR079C, strain IRE1, active compounds read low
# [42] = locus YHR142W, strain chs7, active compounds read low
# [43] = locus YJL092W, strain hpr5, active compounds read low
# [44] = locus YJL095W, strain BCK1 (second series), active compounds read low
# [45] = locus YJL095W, strain BCK1, active compounds read low
# [46] = locus YJL115W, strain asf1, active compounds read low
# [47] = locus YJL129C, strain trk1, active compounds read low
# [48] = locus YJL154C, strain vps35, active compounds read low
# [49] = locus YJL164C, strain tpk1, active compounds read low
# [50] = locus YJL166W, strain qcr8, active compounds read low
# [51] = locus YJR066W, strain TOR1, active compounds read low
# [52] = locus YKL160W, strain elf1, active compounds read low
# [53] = locus YKR026C, strain gcn3, active compounds read low
# [54] = locus YKR091W, strain srl3, active compounds read low
# [55] = locus YLL001W, strain dnm1, active compounds read low
# [56] = locus YLL026W, active compounds read low
# [57] = locus YLL041C, strain sdh2, active compounds read low
# [58] = locus YLR027C, strain aat2, active compounds read low
# [59] = locus YLR113W, strain HOG1, active compounds read low
# [60] = locus YLR221C, strain rsa3, active compounds read low
# [61] = locus YLR258W, strain gsy2, active compounds read low
# [62] = locus YLR262C, strain YPT6 (second series), active compounds read low
# [63] = locus YLR320W, strain mms22, active compounds read low
# [64] = locus YLR342W, strain FKS1, active compounds read low
# [65] = locus YLR357W, strain rsc2, active compounds read low
# [66] = locus YLR370C, strain arc18, active compounds read low
# [67] = locus YLR384C, strain iki3, active compounds read low
# [68] = locus YML120C, strain ndi1, active compounds read low
# [69] = locus YMR058W, strain fet3, active compounds read low
# [70] = locus YMR125W, strain sto1, active compounds read low
# [71] = locus YMR129W, active compounds read low
# [72] = locus YMR205C, strain PFK2, active compounds read low
# [73] = locus YMR231W, strain pep5, active compounds read low
# [74] = locus YNL071W, strain lat1, active compounds read low
# [75] = locus YNL183C, strain NPR1, active compounds read low
# [76] = locus YNL209W, strain ssb2, active compounds read low
# [77] = locus YNL248C, strain rpa49, active compounds read low
# [78] = locus YNL322C, strain KRE1 (second series), active compounds read low
# [79] = locus YNR049C, strain mso1, active compounds read low
# [80] = locus YOR001W, strain rrp6, active compounds read low
# [81] = locus YOR070C, strain gyp1, active compounds read low
# [82] = locus YOR080W, strain dia2, active compounds read low
# [83] = locus YOR083W, strain WHI5, active compounds read low
# [84] = locus YOR106W, strain vam3, active compounds read low
# [85] = locus YOR231W, strain MKK1, active compounds read low
# [86] = locus YOR265W, strain rbl2, active compounds read low
# [87] = locus YOR270C, strain vph1, active compounds read low
# [88] = locus YOR290C, strain snf2, active compounds read low
# [89] = locus YPL051W, strain arl3, active compounds read low
# [90] = locus YPL078C, strain atp4, active compounds read low
# [91] = locus YPL106C, strain sse1, active compounds read low
# [92] = locus YPL240C, strain hsp82, active compounds read low
# [93] = locus YPL256C, strain CLN2, active compounds read low
smiles,measurement,setting,value
C#C[C@]1(O)CCC2C3CCc4cc(OC)ccc4C3CC[C@@]21C (some centres undefined),normalized growth,[1],1.02
same,normalized growth,[2],0.956
same,normalized growth,[3],0.987
same,normalized growth,[4],0.968
same,normalized growth,[5],0.933
same,normalized growth,[6],0.913 (active)
same,normalized growth,[7],0.959
same,normalized growth,[8],0.953
same,normalized growth,[9],0.967
same,normalized growth,[10],0.923
same,normalized growth,[11],0.912 (active)
same,normalized growth,[12],0.937
same,normalized growth,[13],0.976
same,normalized growth,[14],0.972
same,normalized growth,[15],0.985
same,normalized growth,[16],0.982
same,normalized growth,[17],0.982
same,normalized growth,[18],1.01
same,normalized growth,[19],0.839 (active)
same,normalized growth,[20],0.949
same,normalized growth,"locus YDR195W, strain ref2",1.01
same,normalized growth,[21],0.994
same,normalized growth,[22],0.983
same,normalized growth,[23],0.998
same,normalized growth,[24],0.614 (active)
same,normalized growth,[25],0.984
same,normalized growth,[26],0.968
same,normalized growth,[27],0.972
same,normalized growth,[28],0.991
same,normalized growth,[29],0.99
same,normalized growth,[30],0.969
same,normalized growth,[31],0.923
same,normalized growth,[32],0.962
same,normalized growth,[33],0.972
same,normalized growth,[34],0.98
same,normalized growth,[35],0.987
same,normalized growth,[36],0.963
same,normalized growth,[37],0.912
same,normalized growth,[38],0.926
same,normalized growth,[39],0.987
same,normalized growth,[40],0.974
same,normalized growth,[41],0.987
same,normalized growth,[42],0.866 (active)
same,normalized growth,[43],0.96
same,normalized growth,[44],0.975
same,normalized growth,[45],0.975
same,normalized growth,[46],0.988
same,normalized growth,[47],0.965
same,normalized growth,[48],0.983
same,normalized growth,[49],0.923
same,normalized growth,[50],0.923
same,normalized growth,"locus YJL187C, strain SWE1, active compounds read low",0.987
same,normalized growth,[51],0.933
same,normalized growth,[52],0.913
same,normalized growth,[53],0.988
same,normalized growth,[54],0.975
same,normalized growth,[55],0.903
same,normalized growth,[56],0.979
same,normalized growth,[57],0.986
same,normalized growth,[58],0.969
same,normalized growth,[59],0.931
same,normalized growth,[60],0.912
same,normalized growth,[61],0.956
same,normalized growth,[62],0.798 (active)
same,normalized growth,[63],0.902
same,normalized growth,[64],0.952
same,normalized growth,[65],0.909
same,normalized growth,[66],0.966
same,normalized growth,[67],0.986
same,normalized growth,[68],0.933
same,normalized growth,[69],0.935
same,normalized growth,[70],0.951
same,normalized growth,[71],0.977
same,normalized growth,[72],0.923
same,normalized growth,[73],0.993
same,normalized growth,[74],0.89 (active)
same,normalized growth,[75],0.917
same,normalized growth,[76],0.974
same,normalized growth,[77],0.951
same,normalized growth,[78],0.964
same,normalized growth,[79],0.983
same,normalized growth,[80],1
same,normalized growth,[81],0.951
same,normalized growth,[82],0.999
same,normalized growth,[83],0.919
same,normalized growth,[84],0.969
same,normalized growth,[85],0.958
same,normalized growth,[86],0.969
same,normalized growth,[87],0.949
same,normalized growth,[88],0.874
same,normalized growth,[89],0.923
same,normalized growth,[90],0.902
same,normalized growth,[91],0.913
same,normalized growth,[92],0.985
same,normalized growth,[93],0.973
C[C@]12CCC3c4ccc(OS(=O)(=O)O)cc4CCC3C1CCC2=O (some centres undefined),normalized growth,[1],0.957
same,normalized growth,[2],1.01
same,normalized growth,[3],0.986
same,normalized growth,[4],0.967
same,normalized growth,[5],1.02
same,normalized growth,[6],0.987
same,normalized growth,[7],1
same,normalized growth,[8],1.01
same,normalized growth,[9],0.999
same,normalized growth,[10],0.998
same,normalized growth,[11],0.986
same,normalized growth,[12],1.01
same,normalized growth,[13],0.995
same,normalized growth,[14],0.998
same,normalized growth,[15],0.978
same,normalized growth,[16],1
same,normalized growth,[17],0.995
same,normalized growth,[18],0.989
same,normalized growth,[19],0.976
same,normalized growth,[20],1
same,normalized growth,"locus YDR195W, strain ref2",0.999
same,normalized growth,[21],1
same,normalized growth,[22],0.993
same,normalized growth,[23],1
same,normalized growth,[24],0.923
same,normalized growth,[25],0.998
same,normalized growth,[26],1.01
same,normalized growth,[27],1.03
same,normalized growth,[28],0.993
same,normalized growth,[29],0.962
same,normalized growth,[30],0.959
same,normalized growth,[31],1
same,normalized growth,[32],1.02
same,normalized growth,[33],1
same,normalized growth,[34],0.97
same,normalized growth,[35],0.981
same,normalized growth,[36],0.983
same,normalized growth,[37],0.996
same,normalized growth,[38],0.939
same,normalized growth,[39],1.01
same,normalized growth,[40],0.961
same,normalized growth,[41],0.961
same,normalized growth,[42],0.983
same,normalized growth,[43],1
same,normalized growth,[44],0.977
same,normalized growth,[45],0.992
same,normalized growth,[46],0.995
same,normalized growth,[47],0.958
same,normalized growth,[48],0.974
same,normalized growth,[49],0.996
same,normalized growth,[50],1.01
same,normalized growth,[51],0.942
same,normalized growth,[52],0.928
same,normalized growth,[53],1
same,normalized growth,[54],0.991
same,normalized growth,[55],1.02
same,normalized growth,[56],1.02
same,normalized growth,[57],0.991
same,normalized growth,[58],1.01
same,normalized growth,[59],1.02
same,normalized growth,[60],1.04
same,normalized growth,[61],1
same,normalized growth,[62],0.984
same,normalized growth,[63],1.01
same,normalized growth,[64],0.971
same,normalized growth,[65],0.983
same,normalized growth,[66],1.01
same,normalized growth,[67],0.981
same,normalized growth,[68],1
same,normalized growth,[69],1.01
same,normalized growth,[70],0.97
same,normalized growth,[71],1.01
same,normalized growth,[72],1
same,normalized growth,[73],0.995
same,normalized growth,[74],1.02
same,normalized growth,[75],0.975
same,normalized growth,[76],0.985
same,normalized growth,[77],0.89
same,normalized growth,[78],0.948
same,normalized growth,[79],0.99
same,normalized growth,[80],1.03
same,normalized growth,[81],0.987
same,normalized growth,[82],0.991
same,normalized growth,[83],0.912
same,normalized growth,[84],0.971
same,normalized growth,[85],1
same,normalized growth,[86],1.01
same,normalized growth,[87],0.917
same,normalized growth,[88],0.977
same,normalized growth,[89],0.987
same,normalized growth,[90],0.965
same,normalized growth,[91],0.968
same,normalized growth,[92],0.999
same,normalized growth,[93],0.982
